Results from paper PMC7862700, “An all-to-all approach to the identification of sequence-specific readers for epigenetic DNA modifications on cytosine”.

What was measured:
Assay in all cases: DAPPL (digital affinity profiling via proximity ligation, sequencing); 10 mM Tris-HCl pH 7.5, 50 mM NaCl, 1 mM DTT, 4% glycerol, room temperature, 30 min; GST-TFs on glutathione beads, 16-mer random dsDNA library, 0.1% formaldehyde crosslink after washing; high values mean tight binding
FLI1 = molecular target: T1, FLI1 (Homo sapiens, UniProt Q01543 1-452); conditions: protein: recombinant; tags: N-terminal GST; dsDNA, one strand shown
T1 sequence: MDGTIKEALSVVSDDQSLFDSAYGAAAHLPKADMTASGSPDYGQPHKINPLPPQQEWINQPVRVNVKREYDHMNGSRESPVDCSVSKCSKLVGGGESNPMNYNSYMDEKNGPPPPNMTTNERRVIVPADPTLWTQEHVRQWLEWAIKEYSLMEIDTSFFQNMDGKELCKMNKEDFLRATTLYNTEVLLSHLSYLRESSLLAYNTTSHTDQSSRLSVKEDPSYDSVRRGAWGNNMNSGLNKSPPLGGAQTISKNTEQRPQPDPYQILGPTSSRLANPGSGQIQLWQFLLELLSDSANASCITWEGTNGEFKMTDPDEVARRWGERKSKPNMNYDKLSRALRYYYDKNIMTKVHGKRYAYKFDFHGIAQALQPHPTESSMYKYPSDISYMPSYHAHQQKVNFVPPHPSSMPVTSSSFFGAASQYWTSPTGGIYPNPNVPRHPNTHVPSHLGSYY
Summary of the method: (§1)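 Each value of binding signal is a hexamer's read frequency for a factor divided by the same hexamer's frequency in the tag-only sample. Barcoded, bead-captured GST fusions of human transcription factors made in yeast were pooled with that sample and incubated with 200 nmole of a random double-stranded 16-mer DNA library in Tris/NaCl/DTT/glycerol buffer at room temperature for 30 min. Washing, 0.1% formaldehyde crosslinking, proximity ligation, PCR and Illumina NextSeq500 sequencing followed.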

ELK1 = molecular target: T2, ELK1 (Homo sapiens, UniProt P19419 1-428); conditions: protein: recombinant; tags: N-terminal GST; dsDNA, one strand shown
T2 sequence: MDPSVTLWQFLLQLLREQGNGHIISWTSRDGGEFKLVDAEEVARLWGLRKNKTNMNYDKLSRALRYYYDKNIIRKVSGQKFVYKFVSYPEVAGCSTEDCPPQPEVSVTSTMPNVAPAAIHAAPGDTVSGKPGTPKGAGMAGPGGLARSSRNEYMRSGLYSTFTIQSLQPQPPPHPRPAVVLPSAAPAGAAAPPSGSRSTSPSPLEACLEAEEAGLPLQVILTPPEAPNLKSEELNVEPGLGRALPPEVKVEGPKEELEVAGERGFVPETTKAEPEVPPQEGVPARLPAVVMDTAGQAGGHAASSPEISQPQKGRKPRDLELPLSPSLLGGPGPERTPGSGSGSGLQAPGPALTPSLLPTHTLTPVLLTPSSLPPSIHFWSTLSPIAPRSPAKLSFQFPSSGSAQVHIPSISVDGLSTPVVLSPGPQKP
Summary of the method: as §1

GABPA = molecular target: T3, GABPA (Homo sapiens, UniProt Q06546 1-454); conditions: protein: recombinant; tags: N-terminal GST; dsDNA, one strand shown
T3 sequence: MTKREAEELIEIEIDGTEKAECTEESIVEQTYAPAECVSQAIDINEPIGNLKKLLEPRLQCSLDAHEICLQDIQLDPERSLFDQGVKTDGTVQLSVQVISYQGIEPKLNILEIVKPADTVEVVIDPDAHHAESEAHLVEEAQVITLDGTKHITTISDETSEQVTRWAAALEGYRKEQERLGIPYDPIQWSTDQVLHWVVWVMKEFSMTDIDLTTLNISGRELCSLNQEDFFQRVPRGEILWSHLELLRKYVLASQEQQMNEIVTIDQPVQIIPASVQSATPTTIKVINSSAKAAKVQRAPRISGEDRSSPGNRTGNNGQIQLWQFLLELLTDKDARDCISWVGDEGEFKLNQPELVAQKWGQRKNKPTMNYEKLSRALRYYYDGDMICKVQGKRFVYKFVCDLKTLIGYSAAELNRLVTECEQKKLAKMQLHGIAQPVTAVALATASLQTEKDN
Summary of the method: as §1

ELF1 = ELF1 (Homo sapiens, UniProt P32519 1-619); conditions: protein: recombinant; tags: N-terminal GST; dsDNA, one strand shown
Summary of the method: as §1

EHF = molecular target: T4, EHF (Homo sapiens, UniProt Q9NZC4 1-300); conditions: protein: recombinant; tags: N-terminal GST; dsDNA, one strand shown
T4 sequence: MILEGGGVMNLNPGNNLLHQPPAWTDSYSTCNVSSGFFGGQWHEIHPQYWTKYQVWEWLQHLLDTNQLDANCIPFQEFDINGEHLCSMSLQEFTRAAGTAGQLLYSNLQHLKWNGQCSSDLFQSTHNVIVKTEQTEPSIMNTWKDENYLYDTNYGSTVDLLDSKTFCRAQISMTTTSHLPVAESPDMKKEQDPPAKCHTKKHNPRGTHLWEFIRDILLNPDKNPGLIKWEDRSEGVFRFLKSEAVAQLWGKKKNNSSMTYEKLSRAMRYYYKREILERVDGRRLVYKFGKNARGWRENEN
Summary of the method: as §1

SPI1 = SPI1 (Homo sapiens, UniProt P17947 1-270); conditions: protein: recombinant; tags: N-terminal GST; dsDNA, one strand shown
Summary of the method: as §1

SPIB = SPIB (Homo sapiens, UniProt Q01892 1-262); conditions: protein: recombinant; tags: N-terminal GST; dsDNA, one strand shown
Summary of the method: as §1

ELK3 = molecular target: T5, ELK3 (Homo sapiens, UniProt P41970 1-407); conditions: protein: recombinant; tags: N-terminal GST; dsDNA, one strand shown
T5 sequence: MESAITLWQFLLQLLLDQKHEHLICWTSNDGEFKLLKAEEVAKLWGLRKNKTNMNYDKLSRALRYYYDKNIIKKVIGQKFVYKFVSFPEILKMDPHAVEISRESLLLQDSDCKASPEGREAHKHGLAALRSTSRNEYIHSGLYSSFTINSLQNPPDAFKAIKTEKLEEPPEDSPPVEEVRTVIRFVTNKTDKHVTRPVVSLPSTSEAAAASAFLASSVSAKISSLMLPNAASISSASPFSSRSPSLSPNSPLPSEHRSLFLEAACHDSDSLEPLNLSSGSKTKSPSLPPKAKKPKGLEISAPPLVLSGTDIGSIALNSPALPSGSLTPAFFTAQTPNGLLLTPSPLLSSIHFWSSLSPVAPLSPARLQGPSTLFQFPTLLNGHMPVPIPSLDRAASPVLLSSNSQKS
Summary of the method: as §1

FEV = molecular target: T6, FEV (Homo sapiens, UniProt Q99581 1-238); conditions: protein: recombinant; tags: N-terminal GST; dsDNA, one strand shown
T6 sequence: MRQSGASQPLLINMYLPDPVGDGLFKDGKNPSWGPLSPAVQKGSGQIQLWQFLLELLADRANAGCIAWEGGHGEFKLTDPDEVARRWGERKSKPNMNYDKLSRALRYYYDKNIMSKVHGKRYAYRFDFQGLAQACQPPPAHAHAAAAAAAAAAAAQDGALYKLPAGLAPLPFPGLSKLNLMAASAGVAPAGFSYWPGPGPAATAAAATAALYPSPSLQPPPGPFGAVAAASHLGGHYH
Summary of the method: as §1

ETV5 = ETV5 (Homo sapiens, UniProt P41161 1-510); conditions: protein: recombinant; tags: N-terminal GST; dsDNA, one strand shown
Summary of the method: as §1

HSF1 = HSF1 (Homo sapiens, UniProt Q00613 1-529); conditions: protein: recombinant; tags: N-terminal GST; chain copies: 3; dsDNA, one strand shown
Summary of the method: as §1

SPIC = molecular target: T7, SPIC (Homo sapiens, UniProt Q8N5J4 1-248); conditions: protein: recombinant; tags: N-terminal GST; dsDNA, one strand shown
T7 sequence: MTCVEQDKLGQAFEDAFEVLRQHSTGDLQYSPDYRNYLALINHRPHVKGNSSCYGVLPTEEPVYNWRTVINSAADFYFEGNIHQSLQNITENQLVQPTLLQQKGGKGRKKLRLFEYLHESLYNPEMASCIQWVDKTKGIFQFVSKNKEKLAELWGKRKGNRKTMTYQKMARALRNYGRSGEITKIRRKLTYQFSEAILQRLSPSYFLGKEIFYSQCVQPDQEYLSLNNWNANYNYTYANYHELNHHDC
Summary of the method: as §1

ELF4 = ELF4 (Homo sapiens, UniProt Q99607 1-663); conditions: protein: recombinant; tags: N-terminal GST; dsDNA, one strand shown
Summary of the method: as §1

ELK4 = molecular target: T8, ELK4 (Homo sapiens, UniProt P28324-2 1-405); conditions: protein: recombinant; tags: N-terminal GST; dsDNA, one strand shown
T8 sequence: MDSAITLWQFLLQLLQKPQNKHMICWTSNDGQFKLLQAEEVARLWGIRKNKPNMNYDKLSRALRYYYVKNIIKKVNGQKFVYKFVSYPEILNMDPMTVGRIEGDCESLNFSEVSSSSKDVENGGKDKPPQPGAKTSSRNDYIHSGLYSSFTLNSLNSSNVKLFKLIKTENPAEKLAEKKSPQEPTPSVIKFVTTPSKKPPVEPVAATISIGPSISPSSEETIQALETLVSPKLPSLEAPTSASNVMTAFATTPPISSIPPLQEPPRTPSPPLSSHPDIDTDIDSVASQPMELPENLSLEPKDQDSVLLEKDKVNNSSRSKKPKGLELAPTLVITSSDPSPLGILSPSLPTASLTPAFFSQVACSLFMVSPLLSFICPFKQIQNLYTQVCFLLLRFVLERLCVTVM
Summary of the method: as §1

ETV2 = molecular target: T9, ETV2 (Homo sapiens, UniProt O00321 1-342); conditions: protein: recombinant; tags: N-terminal GST; dsDNA, one strand shown
T9 sequence: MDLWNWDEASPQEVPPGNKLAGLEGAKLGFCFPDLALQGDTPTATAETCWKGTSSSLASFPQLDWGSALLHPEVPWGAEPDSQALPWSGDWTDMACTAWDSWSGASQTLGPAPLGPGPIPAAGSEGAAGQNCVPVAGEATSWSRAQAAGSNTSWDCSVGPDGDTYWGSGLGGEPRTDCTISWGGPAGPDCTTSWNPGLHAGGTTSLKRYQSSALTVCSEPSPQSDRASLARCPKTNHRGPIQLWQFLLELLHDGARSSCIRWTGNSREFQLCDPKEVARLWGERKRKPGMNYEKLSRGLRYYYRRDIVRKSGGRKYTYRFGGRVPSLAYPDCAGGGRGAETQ
Summary of the method: as §1

ELF3 = molecular target: T10, ELF3 (Homo sapiens, UniProt P78545 1-371); conditions: protein: recombinant; tags: N-terminal GST; dsDNA, one strand shown
T10 sequence: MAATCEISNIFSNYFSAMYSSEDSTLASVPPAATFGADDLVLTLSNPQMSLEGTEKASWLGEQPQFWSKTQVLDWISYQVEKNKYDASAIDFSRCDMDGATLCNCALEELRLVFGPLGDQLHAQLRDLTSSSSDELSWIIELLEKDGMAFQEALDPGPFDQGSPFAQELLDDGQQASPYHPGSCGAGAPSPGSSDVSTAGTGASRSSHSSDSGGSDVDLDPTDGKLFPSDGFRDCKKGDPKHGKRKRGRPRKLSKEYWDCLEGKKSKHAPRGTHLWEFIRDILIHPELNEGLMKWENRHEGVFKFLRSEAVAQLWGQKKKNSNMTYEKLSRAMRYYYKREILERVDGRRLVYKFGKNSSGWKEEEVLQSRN
Summary of the method: as §1

CRX = CRX (Homo sapiens, UniProt O43186 1-299); conditions: protein: recombinant; tags: N-terminal GST; dsDNA, one strand shown
Summary of the method: as §1

ETV1 = ETV1 (Homo sapiens, UniProt P50549 1-477); conditions: protein: recombinant; tags: N-terminal GST; dsDNA, one strand shown
Summary of the method: as §1

HSF1, sequence (Q00613 whole entry): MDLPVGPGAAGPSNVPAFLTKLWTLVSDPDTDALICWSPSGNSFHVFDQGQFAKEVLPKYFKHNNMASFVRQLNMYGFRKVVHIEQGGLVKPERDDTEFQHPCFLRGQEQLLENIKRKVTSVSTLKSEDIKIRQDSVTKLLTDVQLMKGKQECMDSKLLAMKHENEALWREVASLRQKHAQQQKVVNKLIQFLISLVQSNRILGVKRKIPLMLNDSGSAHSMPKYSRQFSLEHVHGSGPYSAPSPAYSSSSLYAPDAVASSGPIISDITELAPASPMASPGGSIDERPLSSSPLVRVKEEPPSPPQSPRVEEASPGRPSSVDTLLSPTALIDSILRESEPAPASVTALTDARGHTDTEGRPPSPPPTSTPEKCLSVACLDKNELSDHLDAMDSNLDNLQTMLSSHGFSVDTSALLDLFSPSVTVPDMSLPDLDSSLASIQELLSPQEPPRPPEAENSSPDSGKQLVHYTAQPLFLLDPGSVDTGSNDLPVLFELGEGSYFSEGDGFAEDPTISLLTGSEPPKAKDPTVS
CRX, sequence (O43186 whole entry): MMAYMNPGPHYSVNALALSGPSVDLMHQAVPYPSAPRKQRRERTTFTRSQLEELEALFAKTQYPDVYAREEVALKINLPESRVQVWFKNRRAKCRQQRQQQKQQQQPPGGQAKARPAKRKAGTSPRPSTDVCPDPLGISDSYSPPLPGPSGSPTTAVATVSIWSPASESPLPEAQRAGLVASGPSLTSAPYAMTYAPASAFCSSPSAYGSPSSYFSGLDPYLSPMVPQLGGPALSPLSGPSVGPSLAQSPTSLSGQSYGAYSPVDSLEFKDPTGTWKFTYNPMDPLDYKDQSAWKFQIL
SPIB, sequence (Q01892 whole entry): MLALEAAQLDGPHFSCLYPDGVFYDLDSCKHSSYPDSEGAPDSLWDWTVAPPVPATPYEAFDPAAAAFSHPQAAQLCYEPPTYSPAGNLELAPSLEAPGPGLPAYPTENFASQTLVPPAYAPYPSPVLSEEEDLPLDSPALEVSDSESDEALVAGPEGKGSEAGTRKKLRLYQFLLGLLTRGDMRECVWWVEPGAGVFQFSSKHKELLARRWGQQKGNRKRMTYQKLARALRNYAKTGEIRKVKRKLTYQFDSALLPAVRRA
ELF4, sequence (Q99607 whole entry): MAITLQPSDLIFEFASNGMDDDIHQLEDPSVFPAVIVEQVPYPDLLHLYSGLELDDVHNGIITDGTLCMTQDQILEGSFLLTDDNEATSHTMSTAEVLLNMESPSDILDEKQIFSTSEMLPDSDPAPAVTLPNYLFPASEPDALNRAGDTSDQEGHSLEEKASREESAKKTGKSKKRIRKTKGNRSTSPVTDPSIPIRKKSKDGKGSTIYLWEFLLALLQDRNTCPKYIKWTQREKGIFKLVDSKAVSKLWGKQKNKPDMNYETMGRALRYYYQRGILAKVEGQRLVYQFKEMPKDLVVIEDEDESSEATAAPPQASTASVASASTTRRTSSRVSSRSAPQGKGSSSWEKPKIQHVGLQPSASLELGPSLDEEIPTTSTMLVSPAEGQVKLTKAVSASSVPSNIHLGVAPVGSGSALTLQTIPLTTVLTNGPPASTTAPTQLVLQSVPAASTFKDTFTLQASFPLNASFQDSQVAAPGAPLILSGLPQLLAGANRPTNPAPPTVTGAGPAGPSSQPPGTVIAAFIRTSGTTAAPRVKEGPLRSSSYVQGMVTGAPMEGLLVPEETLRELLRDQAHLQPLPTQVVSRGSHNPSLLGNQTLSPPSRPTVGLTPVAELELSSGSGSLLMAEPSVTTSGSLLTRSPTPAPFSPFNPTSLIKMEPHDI
ETV5, sequence (P41161 whole entry): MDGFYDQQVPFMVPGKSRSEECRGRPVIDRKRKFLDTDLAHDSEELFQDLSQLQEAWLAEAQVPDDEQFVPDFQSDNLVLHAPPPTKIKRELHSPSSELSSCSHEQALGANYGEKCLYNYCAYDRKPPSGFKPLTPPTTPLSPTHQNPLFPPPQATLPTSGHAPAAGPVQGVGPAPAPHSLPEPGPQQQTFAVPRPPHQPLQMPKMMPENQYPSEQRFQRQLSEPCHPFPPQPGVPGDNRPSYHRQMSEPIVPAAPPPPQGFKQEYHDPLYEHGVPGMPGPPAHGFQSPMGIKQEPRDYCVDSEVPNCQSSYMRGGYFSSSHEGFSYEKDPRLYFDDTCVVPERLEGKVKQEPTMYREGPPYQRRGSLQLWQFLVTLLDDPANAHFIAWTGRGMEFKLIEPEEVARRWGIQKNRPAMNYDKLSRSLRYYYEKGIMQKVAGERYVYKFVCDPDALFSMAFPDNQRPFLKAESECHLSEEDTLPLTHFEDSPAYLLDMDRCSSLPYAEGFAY
ETV1, sequence (P50549 whole entry): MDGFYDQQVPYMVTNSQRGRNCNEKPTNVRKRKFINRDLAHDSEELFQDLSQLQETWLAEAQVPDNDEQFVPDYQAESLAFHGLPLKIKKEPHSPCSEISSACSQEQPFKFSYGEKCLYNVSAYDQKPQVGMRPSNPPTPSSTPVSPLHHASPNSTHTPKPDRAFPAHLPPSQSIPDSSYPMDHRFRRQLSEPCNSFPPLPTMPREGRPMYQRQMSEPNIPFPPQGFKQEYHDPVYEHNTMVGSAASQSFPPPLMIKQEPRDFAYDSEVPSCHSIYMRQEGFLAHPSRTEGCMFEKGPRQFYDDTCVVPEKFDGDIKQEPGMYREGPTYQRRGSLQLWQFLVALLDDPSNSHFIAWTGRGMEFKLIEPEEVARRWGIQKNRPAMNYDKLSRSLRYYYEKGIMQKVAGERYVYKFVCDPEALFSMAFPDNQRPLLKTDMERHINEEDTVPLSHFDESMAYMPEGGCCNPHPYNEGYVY
ELF1, sequence (P32519 whole entry): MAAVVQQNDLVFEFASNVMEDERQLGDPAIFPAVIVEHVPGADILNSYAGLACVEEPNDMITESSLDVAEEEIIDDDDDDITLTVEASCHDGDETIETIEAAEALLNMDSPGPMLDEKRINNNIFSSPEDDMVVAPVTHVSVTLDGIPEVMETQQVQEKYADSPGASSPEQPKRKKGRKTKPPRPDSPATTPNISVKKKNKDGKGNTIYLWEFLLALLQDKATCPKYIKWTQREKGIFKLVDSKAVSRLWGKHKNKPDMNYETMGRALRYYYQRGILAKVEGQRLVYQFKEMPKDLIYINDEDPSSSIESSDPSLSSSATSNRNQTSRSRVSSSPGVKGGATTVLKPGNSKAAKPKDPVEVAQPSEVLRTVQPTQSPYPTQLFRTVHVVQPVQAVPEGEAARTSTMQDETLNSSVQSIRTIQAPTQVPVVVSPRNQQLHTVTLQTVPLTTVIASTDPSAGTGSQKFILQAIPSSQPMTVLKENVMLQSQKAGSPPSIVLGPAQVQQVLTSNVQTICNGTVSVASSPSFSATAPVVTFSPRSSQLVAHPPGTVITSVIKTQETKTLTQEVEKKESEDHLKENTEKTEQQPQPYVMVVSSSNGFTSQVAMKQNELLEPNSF

TAATCG
binding signal (FLI1): 1.07 fold enrichment (6-mer frequency, TF over GST control) | binding signal (ELK1): 1.09 fold enrichment (6-mer frequency, TF over GST control) | binding signal (GABPA): 1.14 fold enrichment (6-mer frequency, TF over GST control) | binding signal (ELF1): 1.04 fold enrichment (6-mer frequency, TF over GST control) | binding signal (EHF): 1.07 fold enrichment (6-mer frequency, TF over GST control) | binding signal (SPI1): 1.02 fold enrichment (6-mer frequency, TF over GST control) | binding signal (SPIB): 1.04 fold enrichment (6-mer frequency, TF over GST control) | binding signal (ELK3): 1.07 fold enrichment (6-mer frequency, TF over GST control) | binding signal (FEV): 1.01 fold enrichment (6-mer frequency, TF over GST control) | binding signal (ETV5): 1.07 fold enrichment (6-mer frequency, TF over GST control) | binding signal (HSF1): 1.93 fold enrichment (6-mer frequency, TF over GST control) | binding signal (SPIC): 1 fold enrichment (6-mer frequency, TF over GST control) | binding signal (ELF4): 1.07 fold enrichment (6-mer frequency, TF over GST control) | binding signal (ELK4): 1.1 fold enrichment (6-mer frequency, TF over GST control) | binding signal (ETV2): 1.04 fold enrichment (6-mer frequency, TF over GST control) | binding signal (ELF3): 1.07 fold enrichment (6-mer frequency, TF over GST control) | binding signal (CRX): 2.89 fold enrichment (6-mer frequency, TF over GST control) | binding signal (ETV1): 1.01 fold enrichment (6-mer frequency, TF over GST control)
